About 83,000 compounds went through this panel and 20% of them were active in at least one assay; those are over-represented in the sample as a whole.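 Interpretation: 100, growth as untreated; towards 0, rising growth inhibition; 0, no net growth; 0 to -100, cell death. Compounds scoring below 10 were considered active.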 Calls of active or inactive are those of the source.

The assay concerns MDA-MB-468 breast. Kind of assay: NCI-60 one-dose screen, 48 h (100 = growth as untreated, 0 = no growth, -100 = all killed). The following applies: 10 µM unless noted.
In the case of `CC(C)CC1NC(=O)C(CCCN)NC(=O)C(C(C)C)NC(=O)C2CCCN2C(=O)C(Cc2ccccc2)NC(=O)C(CC(C)C)NC(=O)C(CCCN)NC(=O)C(C(C)C)NC(=O)C2CCCN2C(=O)C(Cc2ccccc2)NC1=O` (stereo not given), the growth is -78.1% (active).

`O=[N+]([O-])c1cccc(-c2nc3sccn3c2-c2ccnc(NCCCNS(=O)(=O)c3ccc(C(F)(F)F)cc3)n2)c1`: the growth was 22.8% (inactive).

`CCOC(=O)C1=C(C)N2C(=NC3=C(CCCC/C3=C\c3cc(OC)c(OC)c(OC)c3)C2c2cc(OC)c(OC)c(OC)c2)S1` (stereo not given): the growth is 25.2% (inactive).

Take `COc1ccc(C2=CN3CC=CC3CC2=O)cc1` (stereo not given): the growth was 95.3% (inactive).

For the compound `CC1(C)OC2=C(CC1Br)C(=O)C(=O)c1ccccc12` (stereo not given), the growth was -87.1% (active).

Consider `Cc1cc(-c2noc(C(F)(F)F)n2)ccc1N1CCN(c2cc(C(=O)N(C)C)no2)CC1`, for which the growth is 15.2% (inactive).

On to `COc1cccc(/C=N/NC(=O)c2ccccc2Nc2ccnc(C(F)(F)F)c2)c1O`, for which the growth was -19.6% (active).

Regarding `CN1C(=O)/C(=C/c2nc(-c3cccc(F)c3)n3ccccc23)c2ccccc21`, the growth is 101% (inactive).

For `COc1cc(C2C3=C(COC3=O)N(CCO)c3cc4c(cc32)CCC4)cc(OC)c1O` (stereo not given), the growth was -21.7% (active).

In the case of `Nc1cc(Cl)c(S(N)(=O)=O)cc1S(N)(=O)=O`, the growth is 99.3% (inactive).

For `COc1ccc(/C=C2\COc3ccc(O)c(O)c3C2=O)cc1`, the growth was -8.03% (active).

In the case of `O=C(Nc1nc2c(C(F)(F)F)cccc2s1)c1cc(Cl)ccc1O`, the growth is -10.5% (active).

For `COC(=O)Nc1nc2ccc(S(=O)c3ccccc3)cc2[nH]1` (stereo not given), the growth was 33.8% (inactive).

Turning to `COc1ccc2c(c1)c(CC(=O)O)c(C)n2C(=O)c1ccc(Cl)cc1`, the growth is 96.4% (inactive).

As for `CC1(C)CC(=O)c2c(nn(-c3ccc(Br)cc3)c2-c2cn(-c3ccccc3)nc2-c2cccnc2)C1`, the growth is 107% (inactive).

For `C(=C\c1nc2ccccc2[nH]1)/c1nc2ccccc2[nH]1`, the growth is 106% (inactive).

As to `CC(C)(C)n1cc(-c2ccnc(NCCCNS(=O)(=O)c3cccc4ccccc34)c2)c(-c2cccc(O)c2)n1`, the growth is 10.7% (inactive).

As for `C#CC(=O)Nc1cccc2c1cc(C)n2-c1nc2c(c(NCc3ccccc3)n1)CCCC2`, the growth was -63.3% (active).

Turning to `O=c1sn(-c2cccc3ccccc23)c(=O)n1Cc1ccccc1`, the growth was 106% (inactive).

On to `COCCOC(=O)COc1ccc(OC)cc1`, for which the growth was 95.6% (inactive).

As for `CCCOc1ccc(/C=N/Nc2cc(C)nc3ccc(Cl)cc23)cc1`, the growth was 8.78% (active).

Take `CC1CCN(CCCCCOc2ccc3oc4cc(Cl)ccc4c(=O)c3c2)CC1`: the growth is 57.7% (inactive).

Take `COc1ccc(S(=O)(=O)N2CC3(COC3)C2)cc1NC(=O)c1[nH]c(C)c2c1CCCCC2=O`: the growth was 22.2% (inactive).

Regarding `CCN1CCN(Cc2cn(CC(=O)Nc3ccc4c(ccn4Cc4ccccc4)c3)nn2)CC1`, the growth was 97.2% (inactive).

Consider `CCCCC1COc2cccc3c(SCC(=O)N(C)c4cccc5ccccc45)cc[n+]1c23` (stereo not given), for which the growth is 92.2% (inactive).

Turning to `CCCN=C1NC(=O)/C(=C/c2nc(-c3ccc(OC)cc3)n3ccccc23)S1`, the growth was 101% (inactive).

Consider `COc1ccc(N/N=C/c2cn(-c3ccc(C(=O)O)cc3)nc2-c2cc3ccccc3oc2=O)cc1`, for which the growth was 107% (inactive).

With `COc1cc(/C=N/Nc2ncc(-c3cc4cc5c(cc4o3)OCO5)s2)cc(OC)c1OC`, the growth was 25.2% (inactive).

Turning to `CCCC(=O)NC(c1ccc2c(c1)OC(F)(F)O2)c1cc(C)c2cccnc2c1O` (stereo not given), the growth was -14.7% (active).

With `CCN(c1ccc(Cl)cc1)c1nc(-c2ccc([N+](=O)[O-])cc2)cs1`, the growth is 83.8% (inactive).

With `O=C(N=Nc1c(O)[nH]c2ccccc12)Nc1ccc(Cl)cc1`, the growth is 81.7% (inactive).

As to `COc1ccc(-c2cc(NC(=O)Nc3ccc4ncsc4c3)no2)cc1`, the growth was 99.2% (inactive).

With `CCN(CC)CCCNC(=O)c1ccc(N)cc1O`, the growth was 85.7% (inactive).

Consider `COc1ccc2nc(Cl)c(Cn3nnc(Cc4ccccc4)n3)cc2c1`, for which the growth is 29.9% (inactive).

Turning to `COc1cc(-c2nc3sccn3c2-c2ccnc(NCCNS(=O)(=O)c3ccc(Cl)cc3)n2)ccc1F`, the growth is 29.7% (inactive).

Regarding `CS(=O)(=O)c1ccc(-c2cnn3ccc(-c4cccc(S(=O)(=O)C5CC5)c4)nc23)cc1`, the growth is 27.7% (inactive).

For `CNC(=O)c1cc(Oc2ccc3c(c2)sc2nc(-c4ccc(NC(=O)[C@@H](NC(=O)OC)C(C)C)cc4)cn23)ccn1`, the growth is 28.4% (inactive).

Turning to `CCCCCN(CCCCC)CCCNc1c2c(nc3ccc(Cl)cc13)CCCC2`, the growth was 8.01% (active).

`C/C(=C(\c1ccc(OCCN2CCCCCC2)cc1)c1ccc(OC(=O)Cc2ccccc2)cc1)c1ccc(Cl)cc1`: the growth is -4.03% (active).

Consider `COCc1c(-c2ccc(NC(=O)Nc3cc(C(F)(F)F)ccc3F)c(F)c2)c2c(N)ncnn2c1CN1CCOCC1`, for which the growth is -54.8% (active).

Values taken from PubChem BioAssay (NCI).
